GLP1R ag: activates the human GLP-1 receptor. 380,000 compounds, 0.007% hits. Potency, µM (doses to about 45.6 µM), usual class: activators. HEK293 GLP-1R CRE-luciferase, luminescence, 4-6 h; cells express a hypersensitive GLP-1R form
GLP1R inv ag: inverse agonists of human GLP-1 receptor; P43220; HEK293 GLP-1R CRE-luciferase, luminescence, 24 h; GLP-1R form is constitutively active; Potency, µM (top dose mostly 38.3 µM), actives largely listed as inhibitors; 410,000 compounds, 1.6% hits; AID 624417; also: nearly all actives have a fitted effect of over 55% in size
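Luminescence readout: a drop in cAMP-driven luciferase signal flags inverse agonism at a constitutively active GLP-1R stably expressed in HEK293. Compound exposure lasted 24 hr at 37 deg C, 5% CO2.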
DRD3 antagonist: antagonists of human D3 dopamine receptor; P35462; D3R cells, DiscoveRx beta-arrestin luminescence, antagonist mode; stronger effect = lower value; max response, negative = inhibition, %; 360,000 compounds, 2.5% hits; AID 652054; in the data active = max response below about -50%; inconclusive = no clear call, values can overlap the other calls
Target sequence (P35462 whole entry, looked up): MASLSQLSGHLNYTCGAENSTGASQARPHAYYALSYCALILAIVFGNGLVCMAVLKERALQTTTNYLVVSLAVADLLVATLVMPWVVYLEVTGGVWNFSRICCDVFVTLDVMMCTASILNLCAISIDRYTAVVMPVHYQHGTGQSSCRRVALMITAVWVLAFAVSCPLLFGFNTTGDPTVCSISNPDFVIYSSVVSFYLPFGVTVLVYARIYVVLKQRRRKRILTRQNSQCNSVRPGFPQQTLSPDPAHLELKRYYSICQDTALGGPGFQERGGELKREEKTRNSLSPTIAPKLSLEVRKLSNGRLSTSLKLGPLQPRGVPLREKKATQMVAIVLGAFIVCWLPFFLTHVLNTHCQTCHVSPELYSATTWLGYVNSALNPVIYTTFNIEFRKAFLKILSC
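Cells expressing the human receptor were seeded at 1500 cells/well, incubated overnight at 37 degrees C in 5% CO2, then exposed to library compounds with dopamine controls for 90 minutes at 37 degrees C before luminescent detection.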
D3 ag: activates the human D3 dopamine receptor. 410,000 compounds, 0.58% hits. D3R DiscoveRx beta-arrestin cells, luminescence, 90 min. P35462. max activation, %; in the data active = max activation above about 30%
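Agonist mode: compounds and dopamine controls were applied to plated cells for 90 min at 37 degrees C after an overnight attachment at 1500 cells/well. Luminescent read-out followed 30 - 60 minutes at room temperature with DiscoveRx detection reagent.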
Numbers stand for hits; i = inactive; ? = inconclusive; nt = no result given; ! = a repeat was not active. This is a sample that favours compounds with a hit; in the whole collection about 4.3% have one here. Unless noted, calls follow the shape of the dose curve; as a rule, active = well fitted curve in the direction sought with a large enough effect; inconclusive = small, poorly fitted or top-dose-only effect, or another doubt; inactive = no such curve, though single readings can be large; an effect the other way counts as inactive or inconclusive.

SMILES | GLP1R ag | GLP1R inv ag | DRD3 antagonist | D3 ag
NNC(=O)CSc1cccc2cccnc12 | i | i | i | i
OCCN(CCO)c1ccc2ccccc2c1 | i | i | i | i
O=C(N/N=C\c1ccc(F)cc1)c1ccc(Cn2cc(Br)c([N+](=O)[O-])n2)o1 | i | ? | i | i
O=c1c2ccc([N+](=O)[O-])cc2ncn1CCOc1ccc(Cl)cc1 | i | i | i | i
CCC1CCCCN1C(=O)Cn1c(=O)cc(C(F)(F)F)c2c(C)nn(C)c21 (stereo not given) | nt | 10µM | nt | i
COC(=O)c1ccc(-n2ccnc2)cc1 | i | i | i | i
Cc1ccc(C(CNS(=O)(=O)c2ccc(Br)cc2)N2CCN(C)CC2)cc1 (stereo not given) | i | 7.9µM | i | i
CCOC(=O)c1cnc2cc(-c3ccc(OCC)cc3)nn2c1-c1ccccc1 | nt | i | nt | 36
Cc1cccc2nc3ccccc3cc12 | i | i | i | i
Cc1onc(C(=O)NN)c1-c1csc(COc2ccc(Cl)cc2)n1 | i | i | i | 44
COc1cc(NC(=O)c2sc3nc(C)nc(N4CCOCC4)c3c2C)cc(OC)c1OC | i | i | i | 34.3
O=C(CCN1CCc2ccccc2C1)Nc1ccc(F)c(F)c1 | i | ? | -103 | i
Nc1nc(-c2ccc(F)cc2)cc(C(F)(F)F)n1 | i | i | i | i
Cc1cc(C)c(NC(=O)CSc2nc(=O)[nH]c3c2CCCC3)c(C)c1 | nt | i | nt | i
CCOC(=O)c1c(CN2CCN(C)CC2)oc2ccc(OC)cc12 | i | i | -57 | i
Cc1ccc([N+](=O)[O-])c(OCCCN2CCCCCC2)c1 | i | i | ? | i
COc1cc2nc(SCc3ccc(C)cc3)n3nc(CCn4nc(C)cc4C)nc3c2cc1OC | i | i | nt | i
CCCCCCCCCCCCCCCC[n+]1cccc(C(=O)N(CC)CC)c1 | i | ? | -74.2! | i
Cc1ccccc1NC(=O)CCC(=O)N/N=C/c1cc([N+](=O)[O-])ccc1O | i | i | -58 | i
CCOC(=O)N1CCN(Cc2nc3cc(NC(=O)c4ccccc4Cl)ccc3n2C(C)C)CC1 | nt | ? | nt | i
CCC1Nc2ncnc(N3CCc4ccccc4C3)c2N(Cc2ccc(Cl)cc2)C1=O (stereo not given) | i | 7.94µM | i | i
CCN1CCN(C2=C(Cl)C(=O)N(Cc3ccccc3)C2=O)CC1 | ? | ? | -50 | i
COc1cc(S(=O)(=O)Nc2cccc(C)c2)ccc1NC(=O)c1cccnc1 | i | i | i | i
Cc1cccc(N2CCN(CC(=O)NCC3CCCCC3)CC2)c1C | i | ? | -63 | i
c1ccc(CN2CCN(C(c3ccccc3)c3nnnn3Cc3ccccc3)CC2)cc1 (stereo not given) | i | ? | i | i
SMILES | GLP1R ag | GLP1R inv ag | DRD3 antagonist | D3 ag
Cc1ccc(OCCCCCCN2CCNCC2)cc1 | i | 2.2µM | i | i
C=CCn1c(SCC(=O)NC2CCCCC2)nnc1-c1sc(N)nc1C | i | i | -51 | i
CN1CCN(C(c2ccc(Cl)cc2)c2cc(Cl)c3cccnc3c2O)CC1 (stereo not given) | i | ? | -99 | i
O=C(CSc1cccc2cccnc12)N1CCCC1 | i | 0.5µM | i | i
CNCCC=C1c2ccccc2CCc2ccccc21 | i | 6.3µM | -91 | i
COCCCNC(=O)/C(C#N)=C/c1c(N2CCN(C)CC2)nc2ccccn2c1=O | i | i | i | i
COc1ccc(-c2cccc(NC(=O)c3ccco3)c2)nn1 | i | i | i | i
CCOC(=O)c1ccc(NC(=O)CC2Sc3ccc(C(F)(F)F)cc3NC2=O)cc1 (stereo not given) | nt | i | nt | i
COc1ccc(/C=N/Nc2ncc(-c3ccccc3)cn2)c(OC)c1 | i | i | i | i
Cc1cccc(C(=O)Nc2ccc(N3CCC(N4CCCCC4)CC3)c(C(=O)O)c2)c1 | nt | i | nt | i
CCc1cc(C(=O)NNC(=S)Nc2ccccc2C)cs1 | i | i | -97 | i
O=c1c(N2CCN(c3ccccc3)CC2)csc2ccc(Cl)cc12 | nt | i | nt | i
CCN1CCN(CCC(=O)Nc2cc(C)ccc2C)CC1 | i | i | i | i
O=c1oc2c(-c3ccc([N+](=O)[O-])cc3)cc(O)cc2s1 | i | i | -55.7 | i
COc1cccc(C2C(C(=O)Nc3ccc(C)cc3C)=C(C)Nc3c(C(=O)Nc4cccc(C)c4)cnn32)c1OC (stereo not given) | nt | ? | nt | i
COc1ccc(NC(=O)C2Cc3c(-c4cccc(C(N)=O)c4)ccnc3O2)cc1OC (stereo not given) | i | i | i | 39.2
Cc1ccc(Cn2c(CO)cnc2SCC(=O)Nc2ccc(C)c(Cl)c2)cc1 | nt | 12.6µM | nt | i
CCc1ccc(S(=O)(=O)c2nnn3c2nc(N2CCOCC2)c2sccc23)cc1 | nt | i | nt | i
CCOc1ccc(C(=O)Nc2c(C)nc(Nc3ccccc3)nc2Nc2ccccc2)cc1OCC | i | 10µM | nt | i
CCN(CC)c1ccc(C2C(C(=O)OC)=C(C)NC(C)=C2C(=O)OC)cc1 | i | i | -51 | i
Cc1ccc(C)c(N2CCN(C(=O)c3cc(C)nc4c3c(C)nn4-c3cccc(F)c3)CC2)c1 | nt | i | nt | i
Cc1cccc(C)c1OCc1nnc(SCC(=O)NCc2ccccc2)o1 | i | i | i | 38
O=C(OCC1OC(OC(=O)c2cc(O)c(O)c(OC(=O)c3cc(O)c(O)c(O)c3)c2)[C@@H](OC(=O)c2cc(O)c(O)c(OC(=O)c3cc(O)c(O)c(O)c3)c2)C(OC(=O)c2cc(O)c(O)c(OC(=O)c3cc(O)c(O)c(O)c3)c2)C1OC(=O)c1cc(O)c(O)c(OC(=O)c2cc(O)c(O)c(O)c2)c1)c1cc(O)c(O)c(OC(=O)c2cc(O)c(O)c(O)c2)c1 (stereo not given in full) | i | nt | nt | nt
S=C(Nc1ccc(Oc2ccccc2)cc1)NC1CCCCCC1 | i | 10µM | i | i
CCn1c(N2CCN(S(=O)(=O)c3ccc(Cl)cc3)CC2)nc2ccccc21 | i | ? | i | 44
SMILES | GLP1R ag | GLP1R inv ag | DRD3 antagonist | D3 ag
O=C(NCCN1CCCCC1)c1cc(OCC(F)(F)F)ccc1OCC(F)(F)F | i | i | -53 | i
COc1ccc(CN2C(=O)C(Cc3ccccc3)Nc3ncnc(N4CCOCC4)c32)cc1 (stereo not given) | i | i | ? | i
CSCCC(NC(=O)c1ccc(Cl)cc1Cl)C(=O)N(C)Cc1nc2ccccc2c(=O)[nH]1 (stereo not given) | i | ? | -51 | i
O=C1NC(c2ccccc2)=C(c2nc3ccccc3s2)C(c2ccc(F)cc2)N1 (stereo not given) | i | ? | -56 | i
O=C/C(=C\Nc1ccc(S(=O)(=O)CCO)cc1)c1nc2cc(Cl)ccc2o1 | i | i | -51 | i
COc1cccc2c1C(=N)c1c(O)c3c(c(O)c1C2=O)CC(O)(C(C)=O)CC3OC1CC(N)C(O)C(C)O1 (stereo not given) | i | ? | ? | i
CC(C)(O)c1cc2ccc(C#CCCN3C(=O)c4ccccc4C3=O)cc2c(=O)o1 | i | i | i | i
Cc1ccc(CSCc2nnc(SCC(=O)N3CCN(c4ccccc4)CC3)n2C)cc1 | i | 7.9µM | i | i

Screening data deposited in PubChem by National Center for Advancing Translational Sciences (NCATS).
